The text below walks through data of PubChem BioAssay (NCATS).

Results filed as inconclusive are left out. Where a call stands in place of a potency, no number is given. Activity calls are given as the source filed them. Calls come from the whole dose curve; as a rule, active = well fitted cell-killing curve with a large enough effect; inconclusive = small, poorly fitted or top-dose-only effect; inactive = flat fitted curve, though single readings scatter.
Potency is the fitted concentration of half-maximal effect.

This experiment can be described thus: Quantitative highthroughput screen to assess conditional lethalithy of NOMO1 cells grown in RPMI1640 with untreated serum (RPMI+s) (AID 1963876). Note: nearly all actives have a fitted effect of over 35% in size. To be noted: NOMO1 AML cells in RPMI+serum, CellTiter-Glo viability, 48 h; series mostly up to 45.8 µM. The source says: Assay Provider: Jason Cantor Ph.D.
Department of Biochemistry
University of Wisconsin-Madison, Madison, WI, USA
Chemical screening studies have identified drug sensitivities across hundreds of cancer cell lines but most putative therapeutics fail to translate. Discovery and development of drug candidates in models that more accurately reflect nutrient levels in human blood is a major challenge. Here we performed high-throughput screens in conventional versus Human Plasma-Like Medium (HPLM) to identify compounds that were "missed" when screening using the artificial culture condition. Sets of conditional anticancer compounds spanned phases of clinical development and included non-oncology drugs were assessed. […] We also traced conditional phenotypes for several chemotherapeutics to availability of HPLM-specific metabolites and confirmed others for compounds whose reported targets are encoded by nonessential genes. Our findings establish generalizable strategies for exploiting conditional lethality in HPLM to reveal therapeutic candidates and mechanisms of action in cancer cells.
Described herein are the results of each viability screens against three cell lines: NOMO1 (an acute myeloid leukemia cell line); P12-Ichikawa (a T-cell acute lymphoblastic leukemia); and SEM (a B-cell ALL). Each assay was screened using 3 different cell culture media: homemade human plasma-Like medium with 10% dialyzed fetal bovine serum (HPLM+ds); RPMI1640 with 10% untreated FBS and 5mM glucose (RPMI+s); and RPMI1640 with 10% dialyzed fetal bovine serum and 5 mM glucose (RPMI+ds).
PROTOCOL TABLE (as described by Inglese J, Shamu CE and Guy RK. 2007)
SEQUENCE No. (e.g., 1, 2, 3, etc.); […] (e.g., Cells, Incubation, Reagent, etc.); VALUE and DESCRIPTION.
1; Cells; 5 uL; white, solid bottom 1536-well Greiner assay plate.
2; Compounds; 23 nL; Kalypsis pin tool (Wako USA) equipped with a 1536-well pin head to transfer to the assay plates.
3; Incubation; 48 hours; 37C incubation.
4; Reagent; 3 uL; CellTiter Glo (Promega).
5; Incubation; 5 min, room temperature
6; Detection; Luminescence, Viewlux PerkinElmer.
NOTES (numbers refer to Sequence numbers above)
1. Briefly, 5 ul of cell reagent was dispensed using a Multidrop Combi Dispenser. The NOMO1 and SEM cells were plated at 500 cells/well and the P12-Ichikawa line at 1000 cells/well.
2. After seeding the cells, 23 nL of MIPE 4.1 library compounds (in DMSO) were added to each plate using a Kalypsys 1536 Pintool dispenser. Bortezomib at final concentration of […] and DMSO were added to each plate as positive and negative controls respectively. For each screen, MIPE 4.1 compounds were added over an eleven-point concentration range […] in 3-fold dilutions.
3. Each plate was covered with a stainless steel gasketed lid to prevent evaporation and incubated for 48 hour at 37C, 95% relative humidity, and 5% CO2.
4-5. Three microliter CellTilter-GloTM luminescent substrate mix (Promega) reagent was added to the assay plate and incubated at room temperature for 5 min.
6. The luminescence signal was measured using a ViewLux (PerkinElmer) multiplate reader with a 2 second exposure time per plate. Data for each compound were normalized as percent viability such that measurements for DMSO and the empty well controls in each plate were defined as 100% and 0%, respectively.
For orientation: In ATP-based viability assays light output follows the ATP content of the culture.
Take `COc1ccc([C@@H]2CC(=O)c3c(O)cc(O[C@@H]4O[C@H](CO[C@@H]5O[C@@H](C)[C@H](O)[C@@H](O)[C@@H]5O)[C@@H](O)[C@H](O)[C@@H]4O)cc3O2)cc1O`: the Potency result was “inactive”. With `COc1cc(F)c(C(C)C)cc1-c1ccc(C(F)(F)F)cc1CN1C(=O)O[C@H](c2cc(C(F)(F)F)cc(C(F)(F)F)c2)[C@@H]1C`, the Potency result was “inactive”. For `CC(C)(C#N)c1cc(Cn2cncn2)cc(C(C)(C)C#N)c1`, the Potency result was “inactive”. Regarding `O=C(c1cc(Cc2n[nH]c(=O)c3ccccc23)ccc1F)N1CCN(C(=O)C2CC2)CC1`, the Potency result was “inactive”.

With `COc1cc(OC)c(NC(=O)Nc2cc(C)on2)cc1Cl`, the Potency entry is “inactive”.

Consider `C=C(c1ccc(C(=O)O)cc1)c1cc2c(cc1C)C(C)(C)CCC2(C)C`, for which the Potency result is “inactive”. The entry for `S=c1nc[nH]c2nc[nH]c12` is “inactive”; for `COC(=O)N[C@H](C(=O)N1CCC[C@@H]1c1ncc(-c2ccc(-c3ccc(-c4cnc([C@@H]5CCCN5C(=O)[C@@H](NC(=O)OC)C(C)C)[nH]4)cc3)cc2)[nH]1)C(C)C` it is “inactive”. `CCC[C@H](N[C@@H](C)C(=O)N1[C@@H]2CCCC[C@H]2C[C@H]1C(=O)O)C(=O)OCC`: the Potency was 13200 nM (active).

`CC(C)c1ccc2oc3nc(N)c(C(=O)O)cc3c(=O)c2c1`: the Potency entry was “inactive”.

Turning to `CCC(=C(CC)c1ccc(O)cc1)c1ccc(O)cc1`, the Potency result was “inactive”. In the case of `O=S(=O)(O)CCS`, the Potency was 743 nM (active). For `C[C@@H](Cc1cc2c(c(C(N)=O)c1)N(CCCO)CC2)NCCOc1ccccc1OCC(F)(F)F`, the Potency entry was “inactive”. Take `O=C(Nc1nc2ccccc2n1CCN1CCOCC1)c1cccc([N+](=O)[O-])c1`: the Potency entry was “inactive”. `CNC1CCCN(c2c(F)cc3c(=O)c(C(=O)O)cn(C4CC4)c3c2OC)C1` (stereo not given): the Potency result is “inactive”. Regarding `COc1c(C)cnc(Cn2cnc3c(Cl)nc(N)nc32)c1C`, the Potency was 743 nM (active). The entry for `COc1ccc(Nc2nccc(NCCO)n2)cc1` is “inactive”; for `CN(C)c1ccc(C(=C2C=CC(=[N+](C)C)C=C2)c2ccc(N(C)C)cc2)cc1` it is 148 nM (active). Regarding `CS(=O)c1ccc(-c2nc(-c3ccc(F)cc3)c(-c3ccncc3)[nH]2)cc1` (stereo not given), the Potency is 6790 nM (active). The entry for `CC[C@H](C)n1cc(C)c2c(C(=O)NCc3c(C)cc(C)[nH]c3=O)cc(-c3ccc(N4CCNCC4)nc3)cc21` is “inactive”; for `CNC(=O)c1cc(COc2nnc(Nc3ccc(Cl)cc3)c3ccoc23)ccn1` it is “inactive”; for `CC(=O)O[C@H]1C[C@@H]2CC[C@H]3[C@H]4C[C@H]([N+]5(C)CCCCC5)[C@@H](OC(C)=O)[C@@]4(C)CC[C@@H]3[C@@]2(C)C[C@H]1N1CCCCC1` it is “inactive”. The figure for `CC(C)(C)C(=O)OCOP(=O)(COCCn1cnc2c(N)ncnc21)OCOC(=O)C(C)(C)C` is 235 nM (active); for `CN[C@@H]1[C@@H](O)[C@@H](O[C@@H]2[C@@H](O)[C@H](O[C@H]3O[C@H](CN)[C@@H](O)[C@H](O)[C@@H]3O)[C@@H](N)C[C@@H]2NC(=O)[C@@H](O)CN)OC[C@]1(C)O` it is “inactive”; for `Cc1cccc(C#Cc2ccccc2)n1` it is “inactive”. The value for `O=[N+]([O-])c1cn2c(n1)OC[C@@H](OCc1ccc(OC(F)(F)F)cc1)C2` was “inactive”; that for `O=C(O)c1cn(-c2ccc(F)cc2)c2cc(N3CCNCC3)c(F)cc2c1=O` was “inactive”. As for `O=P(O)(O)C(O)(Cc1cccnc1)P(=O)(O)O`, the Potency result was “inactive”.

Turning to `Cc1cn(-c2cc(NC(=O)c3ccc(C)c(Nc4nccc(-c5cccnc5)n4)c3)cc(C(F)(F)F)c2)cn1`, the Potency is 935 nM (active). For `NCc1c[nH]c(=S)n1[C@H]1CCc2c(F)cc(F)cc2C1`, the Potency entry is “inactive”. For the compound `CC(=Cc1ccccc1)C=C1SC(=S)N(CC(=O)O)C1=O`, the Potency entry was “inactive”. In the case of `Cn1cc(-c2cnn3c(N)c(Br)c([C@H]4CCCNC4)nc23)cn1`, the Potency was 2090 nM (active). For the compound `CN(C)C1CCN(C(=O)c2ccc(NC(=O)Nc3nc(N4CCOCC4)nc(N4CCOCC4)n3)cc2)CC1`, the Potency is 662 nM (active). In the case of `Cn1cc(-c2ccncc2)c(-c2ccc(OCc3ccc4ccccc4n3)cc2)n1`, the Potency entry was “inactive”. For `Cc1cc(C(=O)N2CCN(c3cccc(Cl)c3)CC2)n(-c2ccccc2)n1`, the Potency is 7430 nM (active). Consider `O=c1[nH]nc(Sc2ncc([N+](=O)[O-])s2)n1-c1ccc2c(c1)OCCO2`, for which the Potency is 9350 nM (active). Take `CC1=C(C(=O)O)N2C(=O)[C@@H](NC(=O)C(N)c3ccccc3)[C@H]2SC1` (stereo not given in full): the Potency entry is “inactive”.

Regarding `COc1ccccc1-c1cccc(-c2c(O)c3cc(C#N)c(Cl)cc3[nH]c2=O)c1`, the Potency was 17100 nM (active). `O=C(O)C1=CO[C@@H](O[C@@H]2O[C@H](CO)[C@H](O)[C@H](O)[C@H]2O)[C@@H]2C(CO)=CC[C@H]12`: the Potency entry is “inactive”. As to `O=C(O)CCNc1cc(N2CCc3ccccc3CC2)nc(-c2ccccn2)n1`, the Potency entry is “inactive”.
